PubChem BioAssay (NCI)
This is part of a sample that, as a whole, favours compounds with a hit. Of some 83,000 tested, about 20% had one in any assay.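 Percent growth is the endpoint: 0 to 100 indicates growth inhibition (40 means 60% inhibition), 0 means no net growth, and negative values indicate cell death.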 Activity calls are given as the source filed them. Rule for the calls: active = growth percent below 10; inactive = the rest.

What was measured:
Assay in all cases: NCI-60 one-dose screen, 48 h (100 = growth as untreated, 0 = no growth, -100 = all killed)
Settings in all cases: 10 µM unless noted
SK-MEL-2 melanoma = system: SK-MEL-2 melanoma
EKVX NSCLC = system: EKVX NSCLC
SN12C renal = system: SN12C renal
UO-31 renal = system: UO-31 renal
TK-10 renal = system: TK-10 renal
ACHN renal = system: ACHN renal
CAKI-1 renal = system: CAKI-1 renal
A498 renal = system: A498 renal
CCRF-CEM leukemia = system: CCRF-CEM leukemia
MOLT-4 leukemia = system: MOLT-4 leukemia
SR leukemia = system: SR leukemia
RPMI-8226 leukemia = system: RPMI-8226 leukemia
OVCAR-8 ovarian = system: OVCAR-8 ovarian
OVCAR-5 ovarian = system: OVCAR-5 ovarian
OVCAR-4 ovarian = system: OVCAR-4 ovarian
SK-OV-3 ovarian = system: SK-OV-3 ovarian
IGROV1 ovarian = system: IGROV1 ovarian
OVCAR-3 ovarian = system: OVCAR-3 ovarian
HS 578T breast = system: HS 578T breast
NCI/ADR-RES ovarian = system: NCI/ADR-RES ovarian

Measured: growth

O=C1CS/C(=N\Nc2cc(=O)[nH]c3ccccc23)N1c1ccccc1
inactive: SK-MEL-2 melanoma 100% | EKVX NSCLC 87.3% | SN12C renal 94.1% | UO-31 renal 69.7% | TK-10 renal 111% | ACHN renal 93.6% | CAKI-1 renal 81.3% | A498 renal 81.7% | CCRF-CEM leukemia 86.2% | MOLT-4 leukemia 98.8% | SR leukemia 77.9% | RPMI-8226 leukemia 88.4% | OVCAR-8 ovarian 94% | OVCAR-5 ovarian 95.6% | OVCAR-4 ovarian 97% | SK-OV-3 ovarian 107% | IGROV1 ovarian 89.1% | OVCAR-3 ovarian 99.8% | HS 578T breast 97.1% | NCI/ADR-RES ovarian 91.3%

C=CCn1cc(-c2nc3ccccc3s2)c2cc(-c3ccc4c5c(cccc35)C(=O)N(CCN3CCNCC3)C4=O)ccc21
active: SR leukemia 4.31%
inactive: SK-MEL-2 melanoma 99% | EKVX NSCLC 87.8% | SN12C renal 76.3% | UO-31 renal 80.7% | TK-10 renal 132% | ACHN renal 67.4% | CAKI-1 renal 74% | A498 renal 98.9% | CCRF-CEM leukemia 30.2% | MOLT-4 leukemia 92.8% | RPMI-8226 leukemia 46.7% | OVCAR-8 ovarian 13.7% | OVCAR-5 ovarian 90.3% | OVCAR-4 ovarian 88.5% | SK-OV-3 ovarian 101% | IGROV1 ovarian 68.1% | OVCAR-3 ovarian 105% | HS 578T breast 91.8% | NCI/ADR-RES ovarian 83.1%

CCCCCCCCCCCCNC(=O)[C@H]1CSC(c2cc3ccccc3s2)N1 (stereo not given in full)
active: SK-MEL-2 melanoma -45.7% | EKVX NSCLC -59.6% | SN12C renal -16.1% | UO-31 renal -82.6% | TK-10 renal -78.7% | CCRF-CEM leukemia -45.5% | MOLT-4 leukemia -63.3% | SR leukemia -34.6% | OVCAR-8 ovarian -32.9% | OVCAR-4 ovarian -68.5% | SK-OV-3 ovarian -30.1% | IGROV1 ovarian -63.2% | OVCAR-3 ovarian -61.3% | HS 578T breast -41.4% | NCI/ADR-RES ovarian -18.1%
inactive: ACHN renal 17.5% | CAKI-1 renal 74.7% | A498 renal 98.9% | RPMI-8226 leukemia 18.7% | OVCAR-5 ovarian 20.5%

CCOC(=O)C1C(=O)C=C(c2ccc(OC)cc2)CC1c1sc(N(C)Cc2ccccc2)nc1Cl (stereo not given)
inactive: SK-MEL-2 melanoma 74.3% | EKVX NSCLC 82.4% | SN12C renal 79.8% | UO-31 renal 54.2% | TK-10 renal 93.7% | ACHN renal 73.8% | CAKI-1 renal 76.7% | A498 renal 93.6% | CCRF-CEM leukemia 86.5% | MOLT-4 leukemia 61.5% | SR leukemia 81% | RPMI-8226 leukemia 63.9% | OVCAR-8 ovarian 80.9% | OVCAR-5 ovarian 86.2% | OVCAR-4 ovarian 78.2% | SK-OV-3 ovarian 90% | IGROV1 ovarian 104% | OVCAR-3 ovarian 87.5% | HS 578T breast 49.2% | NCI/ADR-RES ovarian 88.2%

COc1cc(/C=C/C(=O)c2c(C)nc3ccccc3c2C)ccc1OCCCCOc1cc2c(cc1OC)C(=O)N1CCC[C@H]1C=N2
inactive: HS 578T breast 39% | NCI/ADR-RES ovarian 43.9%
active: SK-MEL-2 melanoma -100% | EKVX NSCLC -26% | SN12C renal -29.6% | UO-31 renal -93.9% | TK-10 renal -48.4% | ACHN renal -80.7% | CAKI-1 renal -34.5% | A498 renal -84.5% | CCRF-CEM leukemia -36.8% | MOLT-4 leukemia -44.7% | SR leukemia -25.1% | RPMI-8226 leukemia -61.2% | OVCAR-8 ovarian -7.99% | OVCAR-5 ovarian -59.6% | OVCAR-4 ovarian -20.1% | SK-OV-3 ovarian -50.1% | IGROV1 ovarian -100% | OVCAR-3 ovarian -57.1%

C=C[C@@H]1C[C@H](O)Cc2c(C)cc(C)cc2N1
active: CCRF-CEM leukemia -19% | MOLT-4 leukemia -46.2%
inactive: SK-MEL-2 melanoma 111% | EKVX NSCLC 86.9% | SN12C renal 95.9% | UO-31 renal 96% | TK-10 renal 85.8% | ACHN renal 103% | CAKI-1 renal 97.2% | A498 renal 89.9% | SR leukemia 82.8% | RPMI-8226 leukemia 84.7% | OVCAR-8 ovarian 98.5% | OVCAR-5 ovarian 89.3% | OVCAR-4 ovarian 108% | SK-OV-3 ovarian 106% | IGROV1 ovarian 109% | OVCAR-3 ovarian 112% | HS 578T breast 99.9% | NCI/ADR-RES ovarian 97.1%

COc1cc(NC(=O)SC2=NCCS2)cc(OC)c1
inactive: SK-MEL-2 melanoma 106% | EKVX NSCLC 113% | SN12C renal 91.8% | UO-31 renal 93.6% | TK-10 renal 126% | ACHN renal 102% | CAKI-1 renal 108% | A498 renal 90.3% | CCRF-CEM leukemia 99.5% | MOLT-4 leukemia 110% | SR leukemia 93.9% | RPMI-8226 leukemia 63.2% | OVCAR-8 ovarian 98.7% | OVCAR-5 ovarian 97.7% | OVCAR-4 ovarian 98% | SK-OV-3 ovarian 98% | IGROV1 ovarian 139% | OVCAR-3 ovarian 113% | HS 578T breast 99.7% | NCI/ADR-RES ovarian 99%

CC(C)C(C(=O)NCCN1CCOCC1)N1C(=O)/C(=C/c2ccc(Br)cc2)SC1=S (stereo not given)
inactive: SK-MEL-2 melanoma 93.9% | EKVX NSCLC 104% | SN12C renal 93.8% | UO-31 renal 84.9% | TK-10 renal 121% | ACHN renal 101% | CAKI-1 renal 97.9% | A498 renal 96.8% | CCRF-CEM leukemia 97.8% | MOLT-4 leukemia 102% | SR leukemia 111% | RPMI-8226 leukemia 98% | OVCAR-8 ovarian 108% | OVCAR-5 ovarian 102% | OVCAR-4 ovarian 105% | SK-OV-3 ovarian 112% | IGROV1 ovarian 108% | OVCAR-3 ovarian 104% | HS 578T breast 95.1% | NCI/ADR-RES ovarian 96.7%
